Experimental data from PubChem BioAssay (NCI).
“And” between values parts separate entries of the source, which are not always exact repeats. Identical values can stand only once. The panel holds about 79,000 compounds, 15% with a hit somewhere; the sample as a whole holds those more often. The source made the active and inactive calls. Rule as the data show it: active = growth inhibition above about 70%; inactive = the rest.

Experiment: NCI Yeast Anticancer Drug Screen. Data for the mec2-1 strain (AID 157)
Details: S. cerevisiae mec2-1 strain, stronger effect = higher value; at 50.0 µM unless noted
Protocol: Growth inhibition of yeast strains with defined genetic alterations is measured as a screen for potential anti-cancer activity. Selected strains with alterations in DNA damage repair or cell cycle control were exposed to compounds and growth inhibition was measured relative to vehicle treated controls. The strain used in this assay is mec2-1

Structure (SMILES) | growth inhibition
O=C(O)C1CCC(=O)N1Cc1c[nH]c2ccccc12 (stereo not given) | -7.4% (inactive)
Clc1cc(NCc2ccco2)ncn1 | -6.3% (inactive)
CC1OC(O)C(O)C(O)C1O (stereo not given) | -11.7% (inactive) and 6.25% (inactive)
CC1(C)COC1(c1ccccc1)c1cccnc1 (stereo not given) | -11.4% (inactive)
CN(C)C(=O)C(c1ccccc1)C(c1ccccc1)N(C)C=O (stereo not given) | -2.2% (inactive)
CC(C)NCC(O)COc1cccc2[nH]c3ccccc3c12 (stereo not given) | -8.45% (inactive)
CCCCCCCCCCCC[N+](C)([O-])CCCCCC[N+](C)([O-])CCCCCCCCCCCC (stereo not given) | 98.7% (active)
C=Nc1ccc(Nc2ccccc2)cc1 | -5.2% (inactive)
CC(=O)OCC1OC(n2c(=O)[nH]c(=O)c3n[nH]nc32)C(OC(C)=O)C(OC(C)=O)C1OC(C)=O (stereo not given) | 7.15% (inactive)
Cc1ccc(NCC2CC/C(=C\c3ccc(Cl)cc3)C2=O)cc1 (stereo not given) | -22.8% (inactive)
O=c1[nH]cnc2nc(N3CCOCC3)sc12 | -4.6% (inactive)
COCc1cccc2ccnc(COC)c12 | 2.45% (inactive)
N#Cc1c(O)c(N=Nc2ccc(Cl)cc2)c(=O)n2c1[nH]c1ccccc12 | 14.2% (inactive)
CCOC(=O)c1c(-c2ccccc2)csc1NS(=O)(=O)c1ccc(C)cc1 | 78.2% (active)
COc1cc(CNc2ccccc2)ccc1O | 6.1% (inactive)
NC1=NCC(CN2CCCCC2)O1 (stereo not given) | 1.8% (inactive)
O=S(=O)(O)CCCOC1COc2ccccc2OCCOCCOc2ccccc2OC1 | 1.65% (inactive)
O=c1[nH]c(=O)c2[nH]c(Br)nc2[nH]1 | -4.3% (inactive)
CN1C(=O)C(c2c[nH]c3ccccc23)N(C)C(=O)C1c1c[nH]c2ccccc12 (stereo not given) | -10.8% (inactive)
C(=C/c1ccccc1)/c1ccccc1 | -16.1% (inactive)

Structure (SMILES) | growth inhibition
O=C1C=CC(=O)C(CNc2ccc(C(=O)OCc3ccccc3)cc2)=C1 | 8.75% (inactive)
CSC1=NC(C(N)=O)C(N)N1C (stereo not given) | -16.4% (inactive)
CCC1([N+](=O)[O-])COC(CCc2ccccc2)OC1 (stereo not given) | -20.9% (inactive)
COC(=O)c1ccc2c(c1)CC1(C2)Cc2cc3c(cc2C1)CCC3 | -19.9% (inactive)
COc1c(O)cc2c(c1O)C1OC(CO)C(O)C(O)C1OC2=O (stereo not given) | -15.4% (inactive)
COc1cc(O)c(C/C=C/c2ccccc2)cc1O | 21.4% (inactive)
[N-]=[N+]=CC(=O)CCC(=O)N(c1ccccc1)c1ccccc1 | -20.8% (inactive)
O=C(NCCO)c1c(O)c2ccccc2[nH]c1=O | 0.2% (inactive)
COC(=O)C(NC(=O)c1ccccc1)C(c1ccc(Cl)cc1)P(=O)(OC)OC (stereo not given) | -1% (inactive)
Cc1ccc(NC(=O)CCS)cc1 | -25.9% (inactive)
CCc1cc(N(C)C)ccc1N=Nc1ccc([N+](=O)[O-])cc1 | 9.65% (inactive)
Nc1ccccc1[N+](=O)[O-] | -3.45% (inactive)
O=C(O)[C@H](Cc1ccccc1)N1C(=O)N[C@@H](Cc2ccccc2)C1=O | -1.7% (inactive)
CCCCOC(=O)CC(O)C(=O)OCCCC (stereo not given) | -4.45% (inactive)
Brc1ccc(-c2ccccc2)cc1 | 17.8% (inactive)
O=C(CCl)NNC1=Nc2ccc(Cl)cc2SC1 | -3.65% (inactive)
O=C1Oc2ccccc2C(=O)/C1=C/N1C(=O)N/C(=C\c2cccc(O)c2)C1=O | 19.9% (inactive)
Oc1[nH]c2ccccc2c1N=NC(=S)Nc1ccccc1 | 2.5% (inactive)
COc1ccc(C(N2CCNCC2)N2CCNCC2)cc1 | 6.3% (inactive)
O=C1CC2(C(=O)O)CC3CC2C(O1)C3I (stereo not given) | 10.6% (inactive)
